What was measured:
Assay in all cases: PBM binding z-score (relative to random genomic background probes); higher = stronger binding; sequences stand for … in GC…GCGATTGACAGCGTAGAATGAAGG
[1] = tested on: RARb homodimer (NR concentration 270 nM)
Method in brief: (§1)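 Binding buffer was PBS pH 7.4 with 2% milk, 0.02% Triton X-100, 1 mM DTT, 0.2 mg/mL BSA and 0.4 mg/ml salmon testes DNA. In it, ligand-free nuclear receptor dimers were incubated 1 h on custom Agilent 4×180K protein-binding microarrays carrying double-stranded probes. Antibodies against each partner (one per run) detected binding, and z-scores were calculated against random background probes after regression normalization of scanned fluorescence.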

[2] = tested on: RARg:RXRa (NR concentration 270 nM, RXRa partner concentration 90 nM)
Method in brief: as §1

[3] = tested on: RARg homodimer (NR concentration 270 nM)
Method in brief: as §1

[4] = tested on: RXRa DBDmut IVT, anti-RXR (DBD mutation: RXRa K156A/R161A, NR concentration 90 nM)
Method in brief: as §1

[5] = tested on: RXRa homodimer (NR concentration 180 nM)
Method in brief: as §1

[6] = tested on: THRa:RXRa (NR concentration 90 nM, RXRa partner concentration 90 nM)
Method in brief: as §1

[7] = tested on: THRa homodimer (NR concentration 90 nM)
Method in brief: as §1

[8] = tested on: VDR homodimer (NR concentration 270 nM)
Method in brief: as §1

Sequence | PBM binding z-score [1] | PBM binding z-score [2] | PBM binding z-score [3] | PBM binding z-score [4] | PBM binding z-score [5] | PBM binding z-score [6] | PBM binding z-score [7] | PBM binding z-score [8]
CCTTACGGGTCTCTGACAGGTTATAGCATTTGGA | -0.0333 | 0.29 | 0.275 | 0.321 | 0.277 | 0.0789 | -0.175 | -0.188
TCATATAGGTAAAGGTGAAACTCGAACGATATGA | 1.6 | 1.84 | 1.54 | 0.648 | 2.47 | 1.57 | -0.601 | -0.375
CCTAGCAGGCCAGGGTCACTCCAGCATTTCGCTT | 2.7 | 2.61 | 2.18 | 0.578 | 2.86 | 2.61 | 1.02 | 1.64
ATATCTAGGTAAGACTCAGTTCAGTGAAGAACGC | 0.918 | 0.275 | 0.108 | 0.525 | 0.354 | 0.631 | 0.604 | 1.41
CGAACTAGGTCATCCAGGACATTGAATACATTGA | 3.11 | 3.95 | 4.63 | 2.66 | 2.95 | 3.87 | 2.27 | 3.47
ATAACGAGGGCACGCTGAGTTGATAGCAGAGTAG | 1.27 | 1.72 | 2.4 | 1.64 | 1.46 | 2.07 | 0.209 | 2.05
GCTTACGGGTCAAAGGTTATAGCTTGAATAGAAT | 3.13 | 6.69 | 4.63 | 2.37 | 8.87 | 3.57 | -0.0839 | 1.45
GGAACGAGGGCCAAGTTGATAGCATCTGTCGACG | -0.0615 | 0.0796 | 0.46 | 0.125 | 0.105 | -0.432 | -0.99 | -0.364
ATACCAAGGTGCTCGTGAGGTCGTTGATACTAAC | 1.4 | 0.626 | 0.196 | 0.552 | 0.882 | 3.31 | 2.12 | 2.55
ACTCGGAGAACAAAGGTCAGAGCTACGCCAGTGA | 4.39 | 4.46 | 3.88 | 0.505 | 4.55 | 2.76 | 0.0239 | 0.553
CCTAGTTGGTCAGGAGGACACACACCGGATATGA | 1.58 | 1.2 | 1.73 | -0.252 | 0.276 | 1.28 | 1.43 | 0.975
TTACCAAGGGGAAGGTCGTTGATCCCTCTGTAGA | 0.634 | 0.225 | -0.054 | -0.444 | 0.898 | 0.64 | -0.636 | 0.435
ATACCAAGGTGATCGTGAGGTCGTTTATACTAAC | 1.98 | 2.29 | 1.01 | 1.06 | 1.36 | 3.56 | 2.59 | 3.5
CCGAATGGGGCAAAGGTTACCATACTCAGTACGA | 2.37 | 3.65 | 1.72 | 0.549 | 4.27 | 1.86 | -0.191 | 0.204
GCGACTGGGGCAAAGCACGTTACCATAAGGTTGG | 0.0132 | 0.0263 | 0.422 | -0.0988 | 0.0282 | -0.139 | -0.582 | -0.524
CCTTACTGGTCAAGGTTATAGCACGGGTGGTACG | 1.78 | 1.43 | 1.55 | -0.171 | 1.37 | 1.52 | 1.09 | 0.749
TCGAGTAGGTTACCAATGGGGGATTCAGCTTTCT | 0.472 | 1.09 | 0.478 | 0.789 | 0.767 | 0.805 | 0.162 | -0.0448
GCTTACGGGTCAAAGGGTATAGCATGAATAGAAT | 2.63 | 5.24 | 4.04 | 2.41 | 7.03 | 2.8 | -0.191 | 1.45
CGTCCAAGGTCAAAGGTTAGTGAAGAGATGACGG | 4.34 | 7.04 | 6.48 | 3.99 | 8.4 | 4.33 | 2.53 | 3.02

Sequence | PBM binding z-score [1] | PBM binding z-score [2] | PBM binding z-score [3] | PBM binding z-score [4] | PBM binding z-score [5] | PBM binding z-score [6] | PBM binding z-score [7] | PBM binding z-score [8]
TCGGCTAGGTCAACGATGGTCAGCTAATCTGCTA | 3.12 | 4.15 | 5.22 | 0.991 | 2.56 | 2.96 | 0.739 | 0.189
TCTTGTGGATCAAAGGTTAAGAAAGCCGAAGCCT | 1.42 | 1.5 | 0.798 | 0.751 | 3.43 | 1.47 | -0.309 | -0.0408
ACTCGGAGGACTAAGGTCAGAGCTACGCCAGTGA | 3.15 | 2.89 | 2.54 | 0.168 | 2.34 | 3.35 | 2.6 | 0.805
CTACCAAGCTGAACAAGGTCGTTGATTACTATTC | 1.13 | 0.311 | 0.109 | 1.3 | 0.787 | 1.86 | 1.46 | 2.1
TGTCAAAGTTCAACGGTAACGTAAGTATCCACAC | 3.79 | 5.69 | 6.35 | 4.26 | 5.2 | 1.98 | -0.415 | 3.5
CGTCCAAGGTGAGCAGGTCAGTGAAAGCGACGTG | 2.7 | 2.24 | 2.37 | -0.254 | 1.09 | 2 | 0.649 | -0.353
CCTCGGAGGACAGAAGGTAAGAGCTGTCCGCTTT | -0.457 | -0.117 | 0.0766 | -0.382 | -0.845 | -0.0375 | -0.566 | -0.677
CCTAGTTGGTAAGGAGGTCACACACCGGATATGA | 3.85 | 3.75 | 3.06 | 0.539 | 4.06 | 3.44 | 2.35 | 2.37
CCTACTAGGCCACGAAAGGTCATTGATTCAGTGA | 4.71 | 4.9 | 4.91 | 1.22 | 5.5 | 3.85 | 1.29 | 2.66
GGAACGAGGCCATTCGAGTTGATAGCATGGCGAT | -0.135 | 0.361 | 0.706 | 2.13 | -0.125 | 2.23 | -0.443 | 1.7
GCTAGTTGGACAGTAAAAGGTCACACACCGGTCG | 5.22 | 4.89 | 4.27 | 0.31 | 4.94 | 3.55 | 1.71 | 1.59
GCGACTGGGGCAAAGCTGGTTACCATAAGGTTGG | 0.208 | 0.0391 | 0.0418 | 0.0315 | -0.0119 | 0.398 | -0.232 | -0.208
GGAACGAGGGCAAAGTTGATAGAATCTGTCGACG | 1.19 | 2.18 | 1.77 | 2.54 | 2.06 | 1.39 | -0.286 | 1.42
TAGCCTAGGTCATGCGCCAGTATACCACGCGAAC | 2.94 | 3.96 | 4.3 | 0.931 | 3.24 | 3 | 1.31 | 0.653
CGAACTAGGTCATTGACAGGATAGTGAATAGTAA | 2.38 | 3.62 | 3.86 | 2.34 | 2.55 | 2.57 | 0.521 | 0.957
CGACAAAGTTCAACTAAGGTAACGTAAAGCACGC | 4.21 | 5.63 | 6.69 | 4.18 | 4.41 | 5.06 | 1.57 | 3.79
GTACCAAGGTGAATAGGACGTTGATGAGTAGGCG | 0.539 | 0.543 | 0.959 | -0.489 | 0.542 | 1.24 | 0.345 | 0.0653
GCATATTGGTAATACAAGGTGAAAGTCCGATTGT | 0.603 | 0.0948 | 0.327 | 0.349 | 0.367 | 2.39 | 1 | -0.108
GGAACGAGGGCAAGTTGATAGTAGAGTTTGATGG | 1.75 | 1.54 | 2.17 | 2.51 | 0.814 | 1.36 | 0.454 | 2.31

From the supplement of paper PMC6555819
